32 molecules from ChEMBL document CHEMBL1157539, “Thousands of chemical starting points for antimalarial lead identification” (Nature, 2010) can be followed below.

The structures appear in SMILES notation.

What all share (assay type): functional
Experiment [1] concerns Plasmodium falciparum. Nature of the experiment: GSK_TCMDC: Inhibition of Plasmodium falciparum 3D7 in whole red blood cells, using parasite LDH activity as an index of growth. Test compounds present at 2uM.
The subject of experiment [2] is Plasmodium falciparum. Nature of the experiment: GSK_TCMDC: Inhibition of Plasmodium falciparum Dd2 in whole red blood cells, using parasite LDH activity as an index of growth. Test compounds present at 2uM.
A further experiment deals with HepG2. The experiment can be described thus: GSK_TCMDC: Percent inhibition of human HepG2 cell line. Test compounds present at 10uM.

Consider `CC(C)c1ccc(CN(C)CCCCNC(=O)c2ccc(NC(=O)c3ccc(Cl)cc3)cc2)cc1`, for which the Inhibition (as a rule, the change of the read-out against control, counted positive when it falls) was 92% in the experiment on Plasmodium falciparum [1], 0% in the experiment on Plasmodium falciparum [2] and 17% with HepG2.

Take `COc1ccc(NC(=O)Nc2ccc(C)c(-c3ccc(C(=O)NCCN4CCCC4)cc3)c2)cc1`: the Inhibition is 95% in the experiment with Plasmodium falciparum [1], 1% with Plasmodium falciparum [2] and 18% with HepG2.

With `CCNc1cc(C(=O)N[C@@H](Cc2ccc(F)c(F)c2)[C@H](O)CNC2CCCCC2)cc(N2CCCCS2(=O)=O)c1.Cl`, the Inhibition in the experiment with Plasmodium falciparum [1] was 100%; in the experiment with Plasmodium falciparum [2] it was 84%; in the experiment on HepG2, 1%.

As for `Cc1cc(Nc2ccc(O)cc2)nc2cc(O)ccc12.Cl`, the Inhibition in the experiment with Plasmodium falciparum [1] was 100%; in the experiment on Plasmodium falciparum [2] it was 9%; in the experiment on HepG2, 0%.

`COc1ccc(C#Cc2ccc(-c3c(C)[nH]c(C)c(Cl)c3=O)cc2)cc1`: the Inhibition with Plasmodium falciparum [1] came to 97%; in the experiment with Plasmodium falciparum [2], 97%; in the experiment with HepG2 it was 0%.

Regarding `COc1ccc(OC)c(C=NNc2nc3ccccc3[nH]2)c1`, the Inhibition with Plasmodium falciparum [1] is listed as 99%; in the experiment on Plasmodium falciparum [2], 28%; in the experiment on HepG2, 0%.

As to `CN1CCCN(Cc2cccc(-c3ccc(CNC(=O)c4cccc(Cl)c4)c(F)c3)c2)CC1.O=C(O)C(F)(F)F`, the Inhibition amounted to 96% in the experiment with Plasmodium falciparum [1], 38% in the experiment with Plasmodium falciparum [2] and 56% with HepG2.

As for `O=C(O)C(F)(F)F.O=S(=O)(/C=C/c1ccccc1)N(Cc1ccc(-c2ccc(CNCCc3ccccc3)cc2)cc1)CC1CCCCN1` (stereo unspecified), the Inhibition in the experiment with Plasmodium falciparum [1] came to 100%; with Plasmodium falciparum [2], 96%; in the experiment with HepG2, 99%.

Turning to `Cc1cc(N(C)C)nc(Nc2ccc(NC(=O)c3ccccc3F)cc2)n1`, the Inhibition worked out at 89% in the experiment with Plasmodium falciparum [1], 26% in the experiment on Plasmodium falciparum [2] and 0% with HepG2.

For the molecule `CN(C)C(CNC(=O)c1cc(-c2ccncc2)c(-c2ccc(NC(=O)Nc3ccccc3)cc2)o1)c1ccccc1.O=C(O)C(F)(F)F` (stereo unspecified), the figures for the Inhibition in the experiment with Plasmodium falciparum [1], in the experiment on Plasmodium falciparum [2] and with HepG2 were 100%, 96% and 19%, respectively.

With `CCN(CC)CCN(Cc1ccc(-c2ccc(C(F)(F)F)cc2)cc1)C(=O)Cn1c(CCc2cccc(F)c2F)c(C)c(=O)c2ccccc21.O=C(O)C(O)C(O)C(=O)O`, the figures for the Inhibition with Plasmodium falciparum [1], with Plasmodium falciparum [2] and in the experiment with HepG2 were 87%, 52% and 61%, respectively.

In the case of `FC(F)(F)c1cccc(C=NNc2nc3ccccc3[nH]2)c1`, the figures for the Inhibition in the experiment with Plasmodium falciparum [1], in the experiment on Plasmodium falciparum [2] and with HepG2 were 100%, 99% and 1%, respectively.

As to `Cc1c(C(=O)Nc2cc(Sc3ccc(F)cc3)cc([N+](=O)[O-])c2)sc2ncn(Cc3ccccc3F)c(=O)c12`, the results for the Inhibition in the experiment on Plasmodium falciparum [1], in the experiment on Plasmodium falciparum [2] and in the experiment on HepG2 were 98%, 45% and 2%, respectively.

`CC(=O)O.Cc1cc(F)ccc1[C@H]1CNCCN1C(=O)N(C)[C@@H](C)c1cc(C(F)(F)F)cc(C(F)(F)F)c1`: the results for the Inhibition in the experiment on Plasmodium falciparum [1], in the experiment with Plasmodium falciparum [2] and with HepG2 were 100%, 99% and 20%, respectively.

As for `CC(C)(C)CNc1noc(-c2sccc2Br)n1`, the Inhibition with Plasmodium falciparum [1] was 82%; in the experiment on Plasmodium falciparum [2], 71%; with HepG2, 4%.

For `Nc1cccc(CNCc2cccc(-c3cccc(-c4nc5cc(F)ccc5[nH]4)c3)c2)c1.O=C(O)C(F)(F)F`, the Inhibition was determined as 100% in the experiment with Plasmodium falciparum [1], 82% in the experiment on Plasmodium falciparum [2] and 5% with HepG2.

In the case of `Cc1cc(C(=O)Nc2ccc3c(c2)CCN3C2CCN(Cc3ccc4nsnc4c3)C2)no1` (stereo unspecified), the Inhibition in the experiment with Plasmodium falciparum [1] is listed as 90%; in the experiment with Plasmodium falciparum [2], 94%; in the experiment on HepG2, 0%.

As for `CC(C)C(=O)ONC1=NC(=N)N(OCCCOc2cc(Cl)c(Cl)cc2Cl)C(C)(C)N1`, the Inhibition in the experiment with Plasmodium falciparum [1] was 95%; in the experiment with Plasmodium falciparum [2] it was 96%; with HepG2, 64%.

Regarding `CN(Cc1cccc(O)c1)C1CCN(c2cc(NC(=O)c3ccc(F)cc3)ccn2)C1.O=C(O)C(F)(F)F` (stereo unspecified), the Inhibition with Plasmodium falciparum [1] was 91%; with Plasmodium falciparum [2], 6%; in the experiment with HepG2 it was 5%.

In the case of `O=[N+]([O-])c1cccc(/C=N/Nc2ccnc3ccc(C(F)(F)F)cc23)c1`, the Inhibition is listed as 96% in the experiment on Plasmodium falciparum [1], 35% with Plasmodium falciparum [2] and 0% in the experiment on HepG2.

In the case of `O=C(NOCCCCOc1ccc(Cl)c(Cl)c1)c1ccccc1`, the Inhibition with Plasmodium falciparum [1] amounted to 98%; in the experiment with Plasmodium falciparum [2], 1%; in the experiment on HepG2 it was 2%.

On to `CCCCCCCc1c(C)nc2c(OC)cccc2c1O`, for which the Inhibition came out at 89% in the experiment on Plasmodium falciparum [1], 85% with Plasmodium falciparum [2] and 0% with HepG2.

As for `CCN(CC)CCN(Cc1ccc(-c2ccc(C(F)(F)F)cc2)cc1)C(=O)Cn1c(CCc2ccccc2F)nc(=O)c2ccccc21.O=C(O)C(O)C(O)C(=O)O`, the Inhibition in the experiment with Plasmodium falciparum [1] is on record as 95%; with Plasmodium falciparum [2], 54%; with HepG2, 39%.

Regarding `CC(=NNC(N)=O)C1=C(O)C(c2ccccc2)N(C2CCCCC2)C1=O` (stereo unspecified), the Inhibition in the experiment with Plasmodium falciparum [1] turned out to be 93%; in the experiment on Plasmodium falciparum [2] it was 96%; with HepG2 it was 59%.

As for `O=C(N/C(=C/c1cccc([N+](=O)[O-])c1)c1nc2ccccc2[nH]1)c1cccc(Br)c1`, the Inhibition with Plasmodium falciparum [1] amounted to 85%; in the experiment with Plasmodium falciparum [2] it was 88%; with HepG2 it was 0%.

Take `CC1(C)N=C(NC(=O)c2cc([N+](=O)[O-])cc([N+](=O)[O-])c2)N=C(N)N1OCc1cccc2ccccc12`: the Inhibition came to 94% in the experiment on Plasmodium falciparum [1], 20% in the experiment on Plasmodium falciparum [2] and 66% in the experiment on HepG2.

On to `c1cc(Cc2ccc(Nc3c4ccccc4nc4ccccc34)cc2)cc(Nc2c3ccccc3nc3ccccc23)c1`, for which the Inhibition in the experiment with Plasmodium falciparum [1] came to 100%; with Plasmodium falciparum [2], 100%; with HepG2, 91%.

For `Cc1cccc(-n2nc(C)c3c2NC(=O)CC3C(=O)c2ccc(Cl)s2)c1` (stereo unspecified), the Inhibition came out at 92% in the experiment with Plasmodium falciparum [1], 85% in the experiment on Plasmodium falciparum [2] and 13% in the experiment on HepG2.

As to `COc1cccc(OC)c1OCCCOc1c(C)nc(N)nc1N.Cl`, the Inhibition was 97% with Plasmodium falciparum [1], 0% in the experiment with Plasmodium falciparum [2] and 31% in the experiment on HepG2.

With `CCOc1ccccc1C1C(C(=O)C(C)(C)C)N2c3ccc(Br)cc3C=CC2C12C(=O)c1ccccc1C2=O` (stereo unspecified), the Inhibition in the experiment on Plasmodium falciparum [1] worked out at 95%; in the experiment with Plasmodium falciparum [2] it was 94%; in the experiment with HepG2, 17%.

Regarding `Cc1cccc2nc(-c3ccc(-c4cccc(CN5CCN(CCN6CCOCC6)CC5)c4)s3)[nH]c12.O=C(O)C(F)(F)F`, the values for the Inhibition with Plasmodium falciparum [1], in the experiment with Plasmodium falciparum [2] and with HepG2 were 100%, 83% and 33%, respectively.

For the molecule `N#Cc1nc2ccc(OCCN(Cc3ccccc3C(F)(F)F)c3ccc(C#N)c(C(F)(F)F)c3)cc2s1`, the Inhibition in the experiment on Plasmodium falciparum [1] amounted to 93%; in the experiment with Plasmodium falciparum [2], 47%; in the experiment on HepG2 it was 23%.
